This note sets out measurements from PubChem BioAssay AID1239 (SRMLSC, 2008).

Screen size: about 190,000 compounds; about 3,100 (1.6%) were called active. What follows is part of a selection rich in actives, with near analogues and random picks from the rest. Values without a mark were called inactive. No stated cut-off is given here; in the data, active means fold change above about 3.3; inconclusive means no clear call, values can overlap the other calls; inactive means below that.

The assay can be described thus: NF-kB upregulation, human neuronal cells – cell-based, HTS, primary screen (AID 1239). Conditions: NF-kB reporter expression, at 12.5 µM, active compounds read high.
On to `CC(C)CCN1CCN(Cc2ccc(C(F)(F)F)cc2)CC1CCO` (configuration not stated), for which the fold change is 0.9.

For the molecule `Cc1cc(C)nc(NNC2=CC(=O)CC(C)(C)C2)n1`, the fold change was 1.06.

As for `O=C(N/N=C/c1ccc2c(c1)OCO2)C(=O)N1CCCC1`, the fold change was 1.4.

`CCCn1c(NC(=O)C23CC4CC(CC(O)(C4)C2)C3)nc2ccccc21`: the fold change was 0.92.

For `O=[N+]([O-])c1cccc(/C([O-])=C(/C(=S)Nc2ccccc2F)[n+]2ccccc2)c1`, the fold change was 1.02.

As to `COc1ccc(S(=O)(=O)N2CCCCCC2)cc1C(=O)OCC(=O)Nc1cc(C)on1`, the fold change is 0.91.

Regarding `N/C(=N\OC(=O)CCC1CCCCC1)c1ccccn1`, the fold change is 4.01 (active).

With `O=C1CC(c2ccccc2)=NN1c1ccc([N+](=O)[O-])cc1`, the fold change is 1.27.

On to `Cc1cccc(NC(=O)c2cc([N+](=O)[O-])ccc2N2CCN(C)CC2)c1`, for which the fold change is 0.95.

On to `O=C(CN1CCCCC1)Nc1ccccc1Cl`, for which the fold change was 1.2.

As for `CCc1nnc(NS(=O)(=O)c2ccc(NC(=S)NC(=O)c3cccs3)cc2)s1`, the fold change was 1.46.

As for `O=C(O)CCn1c(SCc2cc(=O)n3ccccc3n2)nc2ccsc2c1=O`, the fold change is 1.78.

With `COc1ccc(C(=O)Nc2ccc(S(=O)(=O)NC(C)C)cc2)cc1`, the fold change was 1.12.

As to `CCOc1ccc(-c2nnc(-c3ccco3)o2)cc1`, the fold change is 2.85.

Regarding `COc1ccccc1Cn1c(C)nnc1-c1cnn(C)c1N`, the fold change is 1.41.

`CCOC(=O)CSc1nnc(-c2ccncc2)o1`: the fold change was 1.05.

For the molecule `CC(C)C(=O)Nc1ccc2c(c1)oc1ccccc12`, the fold change is 4.71 (active).

For `Cc1ccc(NC(=O)c2cc(-c3ccc(C)o3)nc3ccccc23)nc1`, the fold change is 0.88.

`CCN(CC(=O)NCCc1ccccc1)S(=O)(=O)c1ccccc1`: the fold change was 1.36.

Turning to `Cc1nc2ccc(NC(=O)C(F)(F)F)cc2o1`, the fold change is 0.91.

For `Cc1nc2ccccc2c(C)c1C(=O)c1ccc(F)cc1`, the fold change is 0.8.

For `Cc1cccc(NC(=S)Nc2ccc(Cl)c(Cl)c2)c1`, the fold change is 0.6.

As to `COc1ccc(C(=O)Nc2ccc(F)cc2F)cc1`, the fold change was 3.39 (active).

As to `NC(=O)N1CCc2ccccc21`, the fold change is 1.08.

Regarding `CCOc1cc(NC(=S)NCCCN(C)C)c(OCC)cc1NC(=O)C1CC1`, the fold change was 0.96.

For the molecule `CCCC(=O)Nc1cccc(-c2cn3ccsc3n2)c1`, the fold change was 1.3.

In the case of `Cc1cc(C)c(OCCN2CC(C)OC(C)C2)c(Br)c1` (configuration not stated), the fold change was 1.58.

With `COC(=O)c1sccc1NC(=O)c1csc2c1CCCC2`, the fold change is 1.41.

With `O=C(NCCC1=CCCCC1)c1ccc(Cl)c([N+](=O)[O-])c1`, the fold change is 1.68.

For the molecule `CC(C)(C)c1csc(NC2=NS(=O)(=O)c3ccccc32)n1`, the fold change was 3.56 (active).

On to `CCOC(=O)C(C)n1nc(-c2ccccc2)c2ccccc2c1=O` (configuration not stated), for which the fold change was 0.91.

As to `CCOC(=O)CCCNC(=O)COC(=O)/C=C/c1ccc2c(c1)OCO2`, the fold change is 1.06.

Regarding `COc1ccc(/C=C/C(=O)Nc2ccc3c(c2)OCCO3)cc1OC`, the fold change was 0.68.

In the case of `N#C/C=C\Oc1ccc(Cl)cc1N`, the fold change is 3.39 (active).

Consider `Oc1ccc(-c2csc(Nc3cccnc3)n2)cc1`, for which the fold change is 3.24.

Take `O=C(Cc1cccc2ccccc12)NCCC1=CCCCC1`: the fold change was 1.12.

With `COc1ccc(C2=Nc3cc(C)ccc3OC2)cc1`, the fold change was 6.75 (active).

`CN(Cc1ccc2nsnc2c1)Cc1nc(Cc2cccc(F)c2)no1`: the fold change was 1.05.

Turning to `Cc1ccc(-n2c(C)cc(C(=O)CSc3nnc4ccccn34)c2C)cc1`, the fold change is 3.7 (active).

`Cc1ccnc(NC(=O)c2ccc(Cl)c([N+](=O)[O-])c2)c1`: the fold change was 2.09.

With `O=C(O)CSc1nnc(-c2ccc3c(c2)OCO3)n1-c1ccccc1`, the fold change is 1.41.

As to `CNc1nc2c(C)cccn2c(=O)c1C=Nc1ccc(OC)cc1`, the fold change is 1.61.

Take `Cc1cccc(NC(=O)/C=C/c2ccc3c(c2)OCO3)n1`: the fold change was 8.04 (active).

Turning to `CCOC(=O)CSC1=N/C(=C/c2ccc(-n3cncn3)cc2)C(=O)N1C(C)=O`, the fold change is 4.34 (active).

Regarding `Cc1ccc(-c2cn3cc([N+](=O)[O-])ccc3n2)cc1`, the fold change was 4.75 (active).

With `O=c1[nH]c(CCl)nc2cc(-c3ccc(Cl)cc3)sc12`, the fold change was 4.29 (active).

With `O=C(NCCCn1ccnc1)c1cc(-c2ccccc2)on1`, the fold change is 8.21 (active).

For the molecule `N#CC1=C(N)Oc2[nH]c(=S)[nH]c(=O)c2C12C(=O)Nc1ccccc12` (configuration not stated), the fold change is 1.09.

As for `CC1Cc2ccccc2N1S(=O)(=O)c1c(N)n(C)c(=O)n(C)c1=O` (configuration not stated), the fold change was 1.07.

Consider `O=C(Nc1ccc(F)cc1)N1CCN(c2ccc(F)cc2)CC1`, for which the fold change is 1.12.

`CCc1ccc(NC2Nc3cc(C)nn3S2)cc1` (configuration not stated): the fold change is 4.6 (active).

Take `COc1ccc(C(=O)NC(=S)Nc2ccc(N3CCCC3)cc2)cc1OC`: the fold change is 0.99.

As to `C#CCSc1nnc(-c2sc3ccccc3c2Cl)o1`, the fold change was 3.81 (active).

`COc1cccc(C(=O)NNC(=O)c2ccccc2Br)c1`: the fold change is 1.05.

Consider `Cc1ccc(S(=O)(=O)N(C)C)cc1NC(=O)c1ccccc1Br`, for which the fold change was 1.05.

On to `CN(C)CCOc1cccc(Br)c1`, for which the fold change is 1.12.

For `COc1ccc(OC)c(/C=C/C(=O)OCC(=O)Nc2ccc3c(c2)OCCO3)c1`, the fold change is 1.

For the molecule `Cn1cc(/C=C/c2nc3ccccc3c(=O)n2-c2cccc([N+](=O)[O-])c2)c2ccccc21`, the fold change is 1.02.

Regarding `O=C(c1cnn(-c2ccc(Cl)cc2)c1)c1ccccc1O`, the fold change is 6.38 (active).

Turning to `CC1(C)CC(=O)CC2(C1)NCC(c1ccccc1Cl)c1c2[nH]c2ccccc12` (configuration not stated), the fold change was 0.75.

In the case of `CN(NC(=O)c1ccccc1)c1nc2ccccc2nc1C(F)(F)F`, the fold change is 1.32.

Regarding `N/C(=N\OC(=O)N1c2ccccc2Sc2ccccc21)c1ccc(Br)cc1`, the fold change was 1.29.

In the case of `Cc1cc(C)c2nc(NC(=O)c3ccc4c(c3)OCO4)sc2c1`, the fold change was 1.11.

Consider `CCOc1ccc2nc(C(=O)N3CCCC(C)C3)sc2c1` (configuration not stated), for which the fold change is 8.66 (active).

As to `CCOc1ccc2nc(Nc3nc4ccc(NC(C)=O)cc4s3)sc2c1`, the fold change was 0.85.

On to `CCC1C/C(=C/c2cccs2)C(=O)/C(=C/c2cccs2)C1` (configuration not stated), for which the fold change was 1.07.

`CC(=O)Nc1cc2ccc(OC(C)=O)cc2oc1=O`: the fold change is 1.34.

For `COCCNC(=O)/C(C#N)=C/c1nc(N(C)C)n(-c2ccc(F)cc2)c1Cl`, the fold change is 1.11.

In the case of `CC1(C)CC(=O)C(C2c3ccccc3S(=O)(=O)c3ccccc32)C(=O)C1`, the fold change was 1.19.

`Cn1nc(C(F)(F)F)c2cc(C(=O)N3CCOCC3)sc21`: the fold change was 0.92.

As for `COc1ccc(Nc2nc(-c3ccccc3)cs2)cc1`, the fold change was 12.5 (active).

For `CC(C)C1Nc2c(C(=O)O)cccc2C(Nc2ccccc2C(=O)O)C1(C)C` (configuration not stated), the fold change was 1.41.

Take `Cc1c(NC(=O)Nc2ccccc2)cccc1[N+](=O)[O-]`: the fold change is 1.43.

On to `CC(C)C(=O)Nc1cccc(NC(=O)c2ccc([N+](=O)[O-])cc2Cl)c1`, for which the fold change is 1.13.

With `Cc1csc(NC(=S)Nc2cccc(Cl)c2)n1`, the fold change was 3.32 (active).

With `COc1ccc2nc(Nc3nc(-c4ccncc4)cs3)sc2c1`, the fold change was 1.6.

For the molecule `CC(=O)c1cc(C#N)c(N2CCCCC2)nc1C`, the fold change is 1.09.

Consider `COCCNc1nc(N)c([N+](=O)[O-])c(NCCO)n1`, for which the fold change is 0.91.

Consider `COc1cc(C(=O)OCc2ccc([N+](=O)[O-])cc2)cc(OC)c1OC`, for which the fold change was 1.05.

On to `O=[N+]([O-])c1cc(Br)c(O)c(/C=N/Nc2nc3ccccc3s2)c1`, for which the fold change is 0.65.

With `COc1ccc(NC(C)=O)cc1NC(=O)CN1CCN(C2c3ccccc3-c3ccccc32)CC1`, the fold change was 3.62 (active).

`Cc1ccc(NC(=S)NCc2ccccc2Cl)c(C)c1`: the fold change was 0.92.

Turning to `CCCCCC(=O)Nc1ccc(-c2cn3cccnc3n2)cc1`, the fold change was 0.94.

`CCOc1ccc2nc(SC(CC)C(=O)Nc3cc(C)on3)sc2c1` (configuration not stated): the fold change was 0.94.

Turning to `CCOC(=O)C1(Cc2cccc(OC)c2)CCN(Cc2csc(C(C)=O)c2)CC1`, the fold change is 0.84.

As for `Cc1ccc(-c2csc(NNC(=O)c3ccccc3)n2)cc1`, the fold change was 0.64.

`CCOC(=O)/C(=N\Nc1ccccc1Cl)N(C)C1CCS(=O)(=O)C1` (configuration not stated): the fold change was 0.99.

Turning to `COc1cc([N+](=O)[O-])ccc1NC(=S)N1CCN(c2ccccn2)CC1`, the fold change is 1.

As for `Cc1ccc(C(=O)NNC(=O)c2cccs2)cc1`, the fold change was 1.67.

For `N#Cc1c(NC(=O)C2CCCO2)sc2c1CCCCC2` (configuration not stated), the fold change was 1.1.

In the case of `O=C(NC1CCCC1)C(c1ccc(N2CCOCC2)cc1)N(C(=O)c1ccco1)c1ccccc1F` (configuration not stated), the fold change is 1.05.

As for `CC(C)(C)N(CC#CCC(O)(c1ccccc1)C1CCCC1)CCO` (configuration not stated), the fold change is 1.15.

For `O=C(NCCC1=CCCCC1)C1CCN(Cc2cnn(-c3ccccc3)c2-n2cccc2)CC1`, the fold change is 0.8.

In the case of `O=C(Nc1ccc(Cl)cn1)Nc1cccs1`, the fold change was 1.65.

For the molecule `CC(C)(C)[Si](OCC[C@@H]1C[C@@]1(C)[C@@H](NP(=O)(c1ccccc1)c1ccccc1)c1ccccc1)(c1ccccc1)c1ccccc1`, the fold change is 3.34 (active).

Regarding `Nc1nc(NCCCN2CCOCC2)nc(Nc2ccccc2)c1[N+](=O)[O-]`, the fold change is 0.82.

As to `COC(=O)CCNC(=O)c1ccc2[nH]c(C)c(C)c2c1`, the fold change is 0.99.

Take `O=C(Nc1ccc2nccnc2c1)c1ccco1`: the fold change was 1.46.

For the molecule `O=C(OCc1ccc([N+](=O)[O-])cc1)c1ccccn1`, the fold change was 1.29.

In the case of `CN1CCN(C(c2cc3cc4c(cc3[nH]c2=O)OCCO4)c2nnnn2C2CCCC2)CC1` (configuration not stated), the fold change was 1.27.

Regarding `CCc1c(C)sc(NC(=O)/C=C/c2ccc3c(c2)OCO3)c1C(=O)OC`, the fold change was 1.05.

For `COc1cc(S(=O)(=O)N2CCOCC2)ccc1NC(=O)COc1ccc(N(C)S(=O)(=O)c2ccc(C)cc2)cc1`, the fold change was 0.76.
